Measurements as given in ChEMBL document CHEMBL1201862, “PubChem BioAssay data set” (2004).
Screen size: about 1,300 compounds; about 1,000 (77%) were called active. Roughly 7% stayed inconclusive and do not appear here. The rule behind the calls is not given here. So high a share suggests a set chosen from earlier hits. Only a sample is shown.

System: Giardia
Assay: qHTS of small molecules that selectively kill Giardia lamblia: Hit Validation. [Related pubchem assays (depositor defined):AID540272]
Assay type: functional
Conditions: read-out: Potency

Row | SMILES | AC50
1 | CCCc1nnc(NC(=O)C2C(=O)c3cccc4c3N(CC4)C2=O)s1 (stereo unspecified) | 16.3 µM (active)
